Measured values published in PubChem BioAssay (NCI).
This is part of a sample that, as a whole, favours compounds with a hit. Of some 83,000 tested, about 20% had one in any assay.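 Results are percent growth after 48 hours of single-concentration exposure. 100 means growth as in untreated cells, lower positive values show inhibition; negative values down to -100 show cell death.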 A number with no mark means an inactive call. The source made the active and inactive calls. How the source made its calls: active means growth percent below 10; inactive means the rest.

What follows are compounds tested on HL-60(TB) leukemia (assay: NCI-60 one-dose screen, 48 h (100 = growth as untreated, 0 = no growth, -100 = all killed)). Conditions: 10 µM unless noted.
`O=[N+]([O-])c1ccc(N/N=C/c2cccc3ccccc23)nc1` gave a growth of 26.4%. With `O=C(c1ccc(Nc2nccc(NCCCNc3ccnc4cc(Cl)ccc34)n2)cc1)N1CCCCC1` the growth was 22.4%. For `O=C(Nc1ccccc1Cl)c1cnc2ccc(C3CCNCC3)cn12`, the growth was 103%. With `C#CCOc1cccc(Nc2ncnc3cc(NC(=O)CCl)ccc23)c1` the growth was -62.2% (active). With `Nc1nc(Nc2ccccc2SSc2ccccc2Nc2nc(N)nc(-c3ccc(I)cc3)n2)nc(-c2ccc(I)cc2)n1` the growth was 83.1%. In the case of `O=C(Nc1ccccc1)OCC1OCOC(COC(=O)Nc2ccccc2)C1OC(=O)Nc1ccccc1` (stereo not given), the growth is reported as 122%. Compound `Oc1ccc2ccccc2c1CN1CCOCC1` has a growth of 105%. `COc1cc2c(cc1O)c(=O)n(CCN(C)C)c1c3cc4c(cc3ncc21)OCO4` was tested, and the growth was -29.2% (active). For `COc1ccc2c(c1)C(C)Cc1c(Cl)ncnc1N2C` (stereo not given), the growth was -0.632% (active). For `CN1CCN(c2ccc(-c3cc4c(Nc5ccc(F)c(Cl)c5)ncnn4c3)cc2)CC1`, the growth was 1.68% (active). `FC(F)(F)c1nn[nH]n1` showed a growth of 102%. `O=C(O)C(Cc1ccccc1)N1C(=O)/C(=C/C(Cl)=C/c2ccc([N+](=O)[O-])cc2)SC1=S` (stereo not given) was tested, and the growth was -8.33% (active). For `O=C1c2ccccc2C(=O)c2c1ccc(C(Br)Br)c2[N+](=O)[O-]`, the growth was -37.9% (active). For `COC(=O)/C=C1/SC(=Nc2cccc(Cl)c2)N(CCc2c[nH]c3ccc(O)cc23)C1=O`, the growth was -11.4% (active). `Cc1ccnc(Nc2ccc([N+](=O)[O-])c(NCCN3CCOCC3)n2)c1` was tested, and the growth was -14.9% (active). With `Cc1nc2ccc(CN(C)c3ccc(C(=O)N[C@@H](CCC(=O)O)C(=O)O)s3)cc2c(=O)[nH]1` the growth was 27.9%. `COc1ccc(C(O)c2cc3c(N)c(C(=O)Nc4cccc(Br)c4)sc3nc2C)cc1` (stereo not given) was tested, and the growth was -5.69% (active). Compound `Cc1cc(Cl)ccc1NC(=O)/C(Cl)=C1/Sc2ccccc2NC1=O` has a growth of 93.1%. For `c1ccc2cc(Cn3cc(CSc4nc5ccccc5s4)nn3)ccc2c1`, the growth was 102%. `Brc1ccc(Oc2ccc(Nc3ncnc4onc(-c5ccccc5)c34)cc2)cc1` was tested, and the growth was 101%. With `O=C(CCC(=O)OC1CCCC1)OC1CCCC1` the growth was 103%. For `COc1ccc2cc(-c3nc4ccccc4s3)c(Cl)nc2c1OC`, the growth was 91.4%. Compound `CCN(CC)CCCNCc1cc(-c2ccccc2)nc2cc(Cl)ccc12` has a growth of 14%. `Cc1ccc(N(CC(=O)Nc2ccc(S(=O)(=O)NC3CCN(C)CC3)cc2)S(=O)(=O)c2ccc(Cl)cc2)cc1` showed a growth of 75.7%. With `CN1CCN(c2nc(C3=C(c4c[nH]c5ccccc45)C(=O)NC3=O)c3ccccc3n2)CC1` the growth was 30.7%. `Cn1ncc2c(Sc3ccc(Cl)cc3)ncnc21` gave a growth of 81.4%. `Cc1ccc(-c2nn(-c3ccccc3)cc2C=C2C(=O)ON=C2C(C)C)cc1` was tested, and the growth was -37.7% (active). With `O=C(Nc1ccccc1Cl)OCCN1CCOCC1` the growth was 108%. With `CCOc1ccc(-c2nc3ccc(-c4nc5ccc(N6CCN(C)CC6)cc5[nH]4)cc3[nH]2)cc1` the growth was -57.9% (active). `CC(C)(C)OC(=O)N1C/C(=C\c2ccccc2)C(=O)/C(=C/c2ccccc2)C1` showed a growth of 99.6%. `CC(C)n1c2ccc(Br)cc2c2c3c(c4c5ccccc5ccc4c21)C(=O)NC3=O` was tested, and the growth was 100%. Work on `NS(=O)(=O)c1ccc(Br)cc1` yielded a growth of 96.2%. `Nc1ccccc1NC(=O)c1ccc(CN2CCC/C(=C\c3cccc(Cl)c3)C2=O)cc1` was tested, and the growth was -24.5% (active). For `C/C(=C\CCc1ccoc1)CC/C=C(\C)CCCN1CCC(CO)CC1`, the growth was 17.2%. `CN(C)CCN(Cc1ccccc1)c1ccc2ccccc2n1` was tested, and the growth was 89.7%. For `Cc1ccc(-c2nc3nc(-c4ccccc4)nc(N4CCCNCC4)c3o2)cc1`, the growth was -69.8% (active). In the case of `CCOC(=O)c1c(Cl)c2c(n1Cc1ccc(OC)cc1)-c1oncc1CCC2`, the growth is reported as 78.9%. `O=C(/C(=C/c1ccccc1)CN1CCCCC1)c1ccccc1` was tested, and the growth was -16.4% (active). `CN(C[C@@H]1COCCO1)S(=O)(=O)Nc1ccc2ccc3ncc(-c4cnn(C)c4)cc3c(=O)c2c1` gave a growth of 48.1%. `CO[C@@]12C=C[C@@]34CCC(=O)N3c3ccccc3[C@@H](O1)C4C2` showed a growth of 96.9%.
